Assay outcomes (PubChem)
DT40 TDP1 no CPT = qHTS for Inhibitors of human tyrosyl-DNA phosphodiesterase 1 (TDP1): qHTS in cells in absence of CPT; actives 15% (n = 420,000); Potency, µM (top dose mostly 46.2 µM), hits mostly inhibitors; DT40 Tdp1-/- hTDP1 cells, no CPT, ATP luminescence, 48 h; AID 686978, 2013; also: nearly all actives have a fitted effect of over 55% in size
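No-CPT arm: Tdp1-/-;hTDP1 DT40 cells (400/well) plus compounds, incubated ≥48 hr at 37 °C. Readout CellTiter-Glo luminescence.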
DT40 TDP1 CPT = growth inhibition of DT40 Tdp1-/-;hTDP1 cells with camptothecin (screen for TDP1 inhibitors). chicken DT40 Tdp1-/-;hTDP1 cells + 20 nM CPT, ATP luminescence, 48 h. Potency, µM (highest dose often 46.2 µM), usual class: inhibitors. actives 12% (n = 420,000). AID 686979; also: nearly all actives have a fitted effect of over 55% in size
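Chicken DT40 Tdp1-/- cells complemented with human TDP1, 400 cells/well, exposed to compounds plus 20 nM camptothecin for at least 48 h at 37 C; viability read as ATP content by CellTiter-Glo luminescence.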
ELG1 DNA repair = blocks ELG1-dependent DNA repair in HEK293T cells; HEK293T ELG1-luciferase reporter, luminescence, 16 h; DNA damage induced by 5-fluorouridine; Potency, µM (series often up to 46.1 µM), actives largely listed as inhibitors; actives 2.3% (n = 330,000); also: nearly all actives have a fitted effect of over 55% in size
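Luminescence from the luciferase reporter, measured 30 min after ONE-Glo reagent at room temperature, was the read-out. Beforehand, 2,000 cells per well were exposed for 16 hr at 37 °C to 5-fluorouridine together with compound or vehicle.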
12-LOX inh = ALOX12 (human) lipoxygenase inhibition; P18054; AID 1671190; actives 1.1% (n = 580,000); Potency, µM (series often up to 108 µM), most hits filed as inhibitors; purified 12hLO, xylenol orange hydroperoxide absorbance
Target sequence (P18054 whole entry, looked up): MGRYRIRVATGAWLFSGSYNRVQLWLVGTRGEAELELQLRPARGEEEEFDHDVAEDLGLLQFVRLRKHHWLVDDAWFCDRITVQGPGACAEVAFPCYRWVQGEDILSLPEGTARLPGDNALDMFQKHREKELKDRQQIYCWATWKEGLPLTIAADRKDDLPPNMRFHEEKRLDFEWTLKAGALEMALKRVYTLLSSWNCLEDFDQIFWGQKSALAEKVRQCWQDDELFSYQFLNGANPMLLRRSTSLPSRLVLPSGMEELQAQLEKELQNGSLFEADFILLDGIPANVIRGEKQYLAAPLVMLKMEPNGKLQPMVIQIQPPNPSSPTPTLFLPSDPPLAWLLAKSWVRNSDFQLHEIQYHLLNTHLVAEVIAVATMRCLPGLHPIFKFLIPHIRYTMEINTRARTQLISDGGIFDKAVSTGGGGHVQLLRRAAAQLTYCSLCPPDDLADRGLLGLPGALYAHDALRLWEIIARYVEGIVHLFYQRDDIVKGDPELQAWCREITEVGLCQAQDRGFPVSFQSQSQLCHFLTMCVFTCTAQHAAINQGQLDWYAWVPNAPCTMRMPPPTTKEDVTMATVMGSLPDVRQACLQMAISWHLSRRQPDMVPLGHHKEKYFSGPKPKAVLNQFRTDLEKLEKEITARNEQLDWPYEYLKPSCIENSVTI
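Purified human 12hLO at 150 nM in 25 mM Hepes, 0.01% Triton X-100, pH 7.0, preincubated 15 min at room temperature with compound. Reaction started with 40 uM arachidonic acid, 30 min at room temperature. Hydroperoxide measured by Fe-xylenol orange, 573/405 nm absorbance ratio.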
RORg inh = inhibitors of mouse ROR gamma transcriptional activity; Drosophila S2 Gal4-RORgamma UAS-luciferase reporter, 20 h; actives 5.4% (n = 310,000); P51450; AID 2551; Potency, µM (highest dose often 53.6 µM), most hits filed as inhibitors; also: nearly all actives have a fitted effect of over 60% in size
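A Gal4/UAS one-hybrid system in insect cells: metallothionein-promoter Gal4–ROR gamma fusion plus Photinus luciferase reporter. Copper sulfate 700 uM final, 20 hr ambient incubation, luminescent detection after 10 min with reagent.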
VP16 counter = Gal4-VP16 reporter inhibition counter-screen; Drosophila S2 Gal4-VP16 UAS-luciferase, luminescence, 20 h; Potency, µM (top dose mostly 53.6 µM), hits mostly inhibitors; actives 3.5% (n = 310,000); AID 2546;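 also: Gal4-VP16 expression switched on by copper sulfate through the metallothionein promoter; nearly all actives have a fitted effect of over 50% in size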
Numbers stand for hits; 0 = inactive; ? = inconclusive; - = no result shown; [ ] = dose if it differs, or a comment. Only some compounds are listed: those with a hit (about 15% of all), similar ones and a draw of the others. Calls follow the shape of the dose curve; as a rule, active = well fitted curve in the direction sought with a large enough effect; inconclusive = small, poorly fitted or top-dose-only effect, or another doubt; inactive = no such curve, though single readings can be large; an effect the other way counts as inactive or inconclusive.

SMILES	DT40 TDP1 no CPT	DT40 TDP1 CPT	ELG1 DNA repair	12-LOX inh	RORg inh	VP16 counter
COc1ccc(NC(=O)COc2ccccc2Cl)cc1S(=O)(=O)N1CCCCC1	0	?	?	?	-	-
CN1OC[C@@H]2CN(C(=S)NCCc3ccccc3)[C@H](c3ccccc3Br)C[C@@H]21	16µM	?	-	0	-	-
COc1ccc(-c2cc(NC=O)c3ncc(-c4ccc(C(C)=O)cc4)n3c2)cc1OC	18µM	16µM	-	0	-	-
O=C(O)CCCN1C(=O)/C(=C\c2ccco2)SC1=S	0	0	0	?	3.98µM	1.26µM
C=CC(C)(CCC=C(C)C)OC=O (stereo not drawn)	-	-	-	0	-	-
COC(=O)CNC(=O)C12CC3CC(C)(CC(C)(C3)C1)C2	-	-	-	0	-	-
COc1ccc(Cn2c(C3CC3)nc3ccc(NC(=O)c4cccnc4)cc3c2=O)cc1	10.3µM	7.31µM	0	-	0	0
COc1ccc(NC(=O)c2ccc(-c3ccc(F)cc3)o2)cc1OC	16µM	21µM	-	0	-	-
CCOc1ccc(S(=O)(=O)N(CC(=O)Nc2cccnc2)c2ccccc2)cc1	16µM	?	-	0	-	-
N#Cc1ccccc1NC(=O)COC(=O)c1ccc2c(c1)NC(=O)CS2	-	-	-	0	-	-
Cc1cccc(OCCNC(=O)c2cccc(Oc3ccc(C(F)(F)F)cc3[N+](=O)[O-])c2)c1	29µM	23µM	?	0	?	0
CC(C)NC(=O)c1ccc(-c2ccc(F)cc2)o1	-	-	-	0	-	-
Cc1cccc(-c2nn3c(N(C)C)cc(C)nc3c2C)c1	-	-	-	0	-	-
COC(=O)[C@H](NC(=O)[C@@H]1C[C@H](NC(=O)Nc2ccc(OC)cc2)CN1C(=O)C=C(C)C)C(C)C	-	-	-	0	-	-
CCOc1ccc(C2CC=C(C(C)=O)CN2S(=O)(=O)c2ccc(C)cc2)cc1 (stereo not drawn)	23µM	23µM	-	0	-	-
COC(=O)c1cc(S(=O)(=O)Nc2cccc(OC)c2)cn1C	23µM	?	?	0	0	0
CC(C)c1ccc(C(=O)N2CCN(c3nc4ccccc4o3)CC2)cc1	-	-	-	0	-	-
COc1ccc(C(C(=O)Nc2ccc(C(C)C)cc2)N(C)C(=O)c2ccc(=O)[nH]c2)cc1 (stereo not drawn)	?	?	0	?	18µM	0
CCOC(=O)C1CCN(Cc2cc(=O)oc3c(C)cc(C)cc23)CC1	-	-	-	0	-	-
COc1ccc(C(=O)NCC(c2cccs2)S(=O)(=O)c2ccc(C)cc2)cc1 (stereo not drawn)	15µM	23µM	-	0	-	-
CSC1=N/C(=C\c2ccccc2Cl)C(=O)N1N(C)C	?	0	0	?	0	0
Cc1cccc(C(=O)NCC(O)(c2ccccc2)C(F)(F)F)c1 (stereo not drawn)	-	-	-	0	-	-
C=CCc1cccc(/C=N/c2ncn[nH]2)c1O	0	0	0	0	0	0
N#CCCCN1CCCCC1	-	-	-	0	-	-
COc1ccc(C(C)(O)c2nc(-c3ccc4c(c3)OCO4)cs2)cc1 (stereo not drawn)	?	?	-	0	-	-
SMILES	DT40 TDP1 no CPT	DT40 TDP1 CPT	ELG1 DNA repair	12-LOX inh	RORg inh	VP16 counter
CN(C)CCNCc1ccc(OC2CCCC2)cc1	?	?	0	0	0	0
Oc1ccc(-c2csc(Nc3cccc(O)c3)n2)cc1	-	-	-	40µM	-	-
C=CCSc1cc(C)nc2c(-c3ccccc3)c(C)nn12	?	?	0	0	?	0
COc1ccc2[nH]c3c(c2c1)CCN1C(=O)C(CC(=O)NCCCN(C)C)C[C@H](C(=O)N(C(C)C)C(C)C)[C@@]31C (stereo partly drawn)	0	0	0	0	-	-
CCOc1ccc([C@@H]2CC=C(C(=O)O)CN2S(=O)(=O)c2ccc(C)cc2)cc1	0	0	0	?	-	-
Cc1ccc2c(C)c(C(=O)Nc3nc(-c4ccc(C)s4)ns3)oc2c1	-	-	-	0	-	-
COc1ccc(-c2nc3c4ccccc4ccn3c2Cc2ccc(C)cc2)cc1OC	20.6µM	?	-	0	-	-
Cc1ccsc1C(=O)N1CCC(n2nccc2NC(=O)c2cccc(F)c2)CC1	-	-	-	0	-	-
O=C(Nc1ccc2nc3n(c(=O)c2c1)CCCC3)c1cc([N+](=O)[O-])ccc1F	1.84µM	2.06µM	?	-	0[10 µM]	0
Cc1cc(NC(=O)c2ccc3c(c2)C(=O)N(C2CCCCC2)C3=O)no1	15µM	?	0	0	0	0
CCCN1CCC(NC(=O)c2cccs2)CC1	-	-	-	0	-	-
Cc1cccn2c(=O)c(/C=C(\C#N)C(=O)NC3CCS(=O)(=O)C3)c(Oc3ccc(F)cc3)nc12 (stereo not drawn)	21µM	?	0	?	0	0
COc1ccc(-c2noc(CN(C(=O)C(C)Oc3ccc(C)cc3)C(C)C)n2)cc1 (stereo not drawn)	14.6µM	16.4µM	-	0	-	-
C[C@@H](CN1C2=NC[C@H](C)N2C[C@H]1Cc1ccc(O)cc1)NC(=O)CCC1CCCCC1	13µM	12µM	0	0	0	0
CC(=O)NC1(C)CCN(Cc2ccccc2-c2ccccc2Oc2ccccc2)C1 (stereo not drawn)	-	-	-	35µM	-	-
CCCCn1c(N)c(-c2nc3ccccc3s2)c2c([N+](=O)[O-])nn(CC)c(=O)c21	?	?	?	0	0	0
Cc1noc(C)c1[S+](=O)([O-])N1CCn2cc(C(=O)NCc3ccc(Cl)nc3)nc2C1	-	-	-	0[6.33 µM]	-	-
O=C(CCCSCCCC(=O)NN=Cc1ccccc1)NN=Cc1ccccc1	23µM	?	-	0	-	-
CCOC(=O)CCC(=O)Nc1ccc(S(=O)(=O)N2CCc3ccccc32)cc1	0	0	0	0	0	0
Cc1ccc(C)n1Cc1ccccc1Cl	0	0	0	0	0	0
COc1ccc(C(C(=O)Nc2ccc3c(c2)OCCO3)n2c(=O)c(-c3cc4ccccc4[nH]3)nc3ccccc32)cc1 (stereo not drawn)	?	?	-	0	-	-
COc1ccc(NC(=O)CNC(=O)C23CC4CC(CC(C4)C2)C3)c(OC)c1	?	?	0	0	-	-
O=C(C[C@@H]1C/C=C\CC[C@@H](Cc2ccc(F)cc2)C(=O)OC[C@@H]2CCCN2C1=O)N[C@H](CO)Cc1ccccc1	18µM	16µM	?	?	-	-
O=[N+]([O-])c1cccnc1S(=O)(=O)c1ccccc1	0.82µM	0.92µM	0	0	8.91µM	7.08µM
CCOc1ccc(NC(=O)CC2C(=O)OCCN2CC)cc1 (stereo not drawn)	?	8.2µM	-	0	-	-
SMILES	DT40 TDP1 no CPT	DT40 TDP1 CPT	ELG1 DNA repair	12-LOX inh	RORg inh	VP16 counter
CN1CCC([C@@H]2CN(S(=O)(=O)c3cccc(C#N)c3)C[C@H]2C(N)=O)CC1	-	-	-	0	-	-
Cc1ccc(N(Cc2cc3cc(C)ccc3[nH]c2=O)C(=O)c2cccs2)cc1	23.1µM	?	0	0	0	0
COc1ccccc1OCC(=O)Nc1ccc(S(=O)(=O)N2CCCCCC2)cc1	?	?	?	0	0	0
CN(C)C(=O)c1cc2c(c(-c3cccc(C4=CCCCC4)c3)n1)[C@@H](CCO)N(S(=O)C(C)(C)C)C2 (stereo partly drawn)	0	0	-	?	-	-
N#Cc1ccccc1NC(=S)Nc1ccc(F)cc1	0	0	0	0	17.8µM	20µM
Cc1onc(-c2ccc(Cl)cc2)c1-c1ccnn1S(=O)(=O)c1cccc(C(F)(F)F)c1	23.1µM	?	0	0	?	0
COCc1cn(C[C@H]2C[C@@H](NC(=O)C(C)C)[C@H](O)[C@@H]2O)nn1	-	-	-	0	-	-
FC(F)(F)c1ccc2c(c1)nc1n2[C@@H](CNCc2ccccc2)COC1	-	-	-	0	-	-
Cc1ccc(NC(=O)CCc2ncc(-c3ccccc3F)o2)cc1C	-	-	-	0	-	-
COc1ccccc1/C=C/C(=O)NC(=S)Nc1ccccn1	0	0	?	0	4.5µM	5.6µM
